Activity calls are given as the source filed them.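 How the source made its calls, unless noted: active means visually confirmed hit in the image check and inhibition above 20%; inconclusive means visually confirmed hit but inhibition not above 20%; inactive means no visual hit in the image check.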

Here are results for 39 molecules from PubChem BioAssay.

One test can be described thus: inhibitors of mutant huntingtin aggregation, primary screen, imaging, exon1htt(103Q)mCFP cells, high-content imaging (AID 483;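 active means visual image review flags a hit and inhibition of aggregation exceeds 20%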;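 further: compound exposure lasted 3 days before fixation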;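 on nuclei count: percent of the per-plate median nuclei count of sample wells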). To be noted: exon1htt(103Q)mCFP cell line, aggregate imaging, at 2 µM; inhibition of aggregation: stronger effect = higher value; nuclei count: measured here: cell count, toxicity.
As for `COc1ccc(C)cc1NS(=O)(=O)c1ccc(NS(=O)(=O)c2ccc(NC(C)=O)cc2)cc1`, the nuclei count turned out to be 99.4% and the inhibition of aggregation is -15.2% (inactive).

In the case of `O=C(c1ccc(Cl)s1)N1CCN(c2nc3ccccc3s2)CC1`, the nuclei count was 104% and the inhibition of aggregation was -16.4% (inactive).

As to `CCCC(=O)Nc1cc(C)c(NC(=O)c2ccccn2)cn1`, the inhibition of aggregation was 19.4% (inactive) and the nuclei count amounted to 89.7%.

Regarding `c1ccc2c(c1)CC(N1CCCCC1)c1ccccc1N2` (stereo unspecified), the nuclei count is 107% and the inhibition of aggregation was 10.2% (inactive).

In the case of `C=CCN(CC=C)C(=O)c1ccncc1`, the inhibition of aggregation was 4.9% (inactive) and the nuclei count is 53.2%.

Regarding `Fc1cccc(NCc2cn3ccccc3n2)c1`, the nuclei count amounted to 91.8% and the inhibition of aggregation is -73.5% (inactive).

Regarding `COc1ccc(S(=O)(=O)NCCC(=O)NC2CCCCCCC2)cc1`, the nuclei count was 95% and the inhibition of aggregation was 13.6% (inactive).

On to `O=C(C1CCCN(S(=O)(=O)c2cccs2)C1)N1CCc2ccccc2C1` (stereo unspecified), for which the nuclei count came to 119% and the inhibition of aggregation was -29.8% (inactive).

Turning to `CCCCc1noc2c1/C(=N\O)CC(c1ccccc1)C2` (stereo unspecified), the inhibition of aggregation was 11.5% (inactive) and the nuclei count came out at 106%.

Consider `CCOC(=O)C1CN(S(=O)(=O)c2ccc(C)cc2)CCN1S(=O)(=O)c1ccc(C)cc1` (stereo unspecified), for which the inhibition of aggregation was -36.8% (inactive) and the nuclei count stood at 117%.

As to `CCS(=O)(=O)NCCc1cc2c(OC)ccc(OC)c2[nH]c1=O`, the nuclei count is 83.7% and the inhibition of aggregation is 12.1% (inactive).

`COC(=O)C1=C(C)NC(C)=C(C(=O)OC)C1C1CC=CCC1` (stereo unspecified): the nuclei count came out at 91.2% and the inhibition of aggregation is 24.3% (inactive).

Regarding `CCOCC(=O)Nc1c(C(=O)Nc2ccc(OC)cc2OC)oc2ccccc12`, the inhibition of aggregation is 19.2% (inactive) and the nuclei count amounted to 93.9%.

With `Cc1nn(Cc2ccc(C(=O)NC3CCCCC3)o2)c(C)c1Br`, the nuclei count was 72.2% and the inhibition of aggregation was 24.1% (inactive).

Regarding `O=C(C1CCN(S(=O)(=O)c2cccc3cccnc23)CC1)N1CCN(C2CCCCC2)CC1`, the inhibition of aggregation was 3.3% (inactive) and the nuclei count was 69.2%.

In the case of `COc1cccc(C2CC(c3ccc(F)cc3)Nc3nc(N)nn32)c1` (stereo unspecified), the nuclei count was found to be 105% and the inhibition of aggregation was 1.4% (inactive).

`CCSc1nnc(NC(=O)c2csc(C)c2)s1`: the inhibition of aggregation is 12.8% (inactive) and the nuclei count was found to be 101%.

Take `Cc1ccc2cc(CCNC(=O)C(C)C)c(=O)[nH]c2c1C`: the inhibition of aggregation was 8.6% (inactive) and the nuclei count was determined as 57.4%.

In the case of `COc1cccc(-c2nc(CS(=O)(=O)CC(=O)N3CCN(c4ccccn4)CC3)c(C)o2)c1`, the inhibition of aggregation is 2.6% (inactive) and the nuclei count worked out at 115%.

Take `COC(=O)CSc1ncccc1-c1nc2ccccc2[nH]1`: the nuclei count was determined as 111% and the inhibition of aggregation is -2% (inactive).

In the case of `Cc1ccc2[nH]c(=O)c(-c3noc(-c4ccncc4)n3)cc2c1`, the inhibition of aggregation is -82.1% (inactive) and the nuclei count was determined as 65%.

As for `C/C(=N\O)C(=O)NCc1ccccn1`, the nuclei count was 108% and the inhibition of aggregation was 4.5% (inactive).

On to `CCCC(=O)Nc1ccccc1-c1nnn(CC(=O)Nc2ccc(OCC)cc2)n1`, for which the nuclei count came out at 97.4% and the inhibition of aggregation is -6.8% (inactive).

With `CSc1nnc(-c2ccc(NC(=O)CCc3ccccc3)cc2)n1C`, the inhibition of aggregation was -1.8% (inactive) and the nuclei count is 100%.

`Cn1c(=O)c2c(nc(-n3ccnc3)n2C)n(C)c1=O`: the nuclei count was determined as 85.8% and the inhibition of aggregation is 14.2% (inactive).

Regarding `COC(=O)c1ccccc1NC(=O)CSc1nc2c(c(=O)n(C)c(=O)n2C)n1C`, the nuclei count is 95.9% and the inhibition of aggregation was -5.1% (inactive).

For `CN(C(=O)Cn1c(=O)n(CCCCC(=O)NC2CCCC2)c(=O)c2ccccc21)C1CCCCC1`, the inhibition of aggregation is -6.6% (inactive) and the nuclei count was 107%.

Take `CCOC(=O)c1ccc(NC(=O)Cn2cc3c(n2)CCC(C)C3)cc1` (stereo unspecified): the nuclei count worked out at 91.4% and the inhibition of aggregation is -28.2% (inactive).

With `O=C(Nc1cnn(C23CC4CC(CC(C4)C2)C3)c1)c1cnn2c(C(F)(F)F)cc(-c3ccco3)nc12`, the inhibition of aggregation is -4.4% (inactive) and the nuclei count was found to be 108%.

With `N#C/C(=C(/O)COC(=O)CCC1CCCCC1)c1nc2ccccc2[nH]1`, the nuclei count amounted to 120% and the inhibition of aggregation was -9.2% (inactive).

For the molecule `O=C(c1ccccc1-c1nc(-c2ccccc2)no1)N1CCCC1`, the nuclei count was 90.5% and the inhibition of aggregation was 0.7% (inactive).

`CC(=O)SCCC(=O)Nc1ccccc1`: the nuclei count amounted to 122% and the inhibition of aggregation is -12.1% (inactive).

Consider `c1ccc(Cn2ncc3c2ncn2c(-c4ccncc4)nnc32)cc1`, for which the nuclei count came to 117% and the inhibition of aggregation was -7.2% (inactive).

With `CCOC(=O)c1sc2nc(SCC(=O)NCc3ccco3)n(Cc3ccccc3)c(=O)c2c1C`, the inhibition of aggregation was 0.8% (inactive) and the nuclei count worked out at 89.7%.

In the case of `N#Cc1nc(-c2ccco2)oc1N1CCN(c2cccc(Cl)c2)CC1`, the nuclei count amounted to 123% and the inhibition of aggregation is 20.8% (inactive).

For `COc1ccc(C2(C(=O)N3CCCC3)CCOCC2)cc1OC`, the nuclei count was 97.5% and the inhibition of aggregation was -9.9% (inactive).

With `O=C(O)CN1C(=O)CNC1=O`, the inhibition of aggregation was -1.9% (inactive) and the nuclei count was 60.7%.

For `Cc1c(Cl)cnc(NC(=O)COC(=O)C(NC(=O)c2ccco2)C(C)C)c1Cl` (stereo unspecified), the inhibition of aggregation was -2.1% (inactive) and the nuclei count is 80.5%.

In the case of `CCOc1ccc(N(CC(=O)NCc2ccco2)S(=O)(=O)c2ccc(OC)c(OC)c2)cc1`, the nuclei count was found to be 110% and the inhibition of aggregation was -2.6% (inactive).

The nature of another test: inhibitors of E-selectin induction by TNFa, primary screen, imaging, HUVEC, immunofluorescence, MLSMR starter and 10KST1 sets (AID 487).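 On inhibition: signal is fraction of cell area covered by stained E-selectin grains.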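 On nuclei count: 100% = median nuclei count of all wells on the same plate.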 The following applies: HUVEC TNFalpha-induced E-selectin immunofluorescence imaging, at 2 µM; inhibition: stronger effect = higher value; nuclei count: measured here: cell number, toxicity.
One may read the inhibition as the drop in the measured response relative to a control, in per cent. In the case of `COc1ccc(C)cc1NS(=O)(=O)c1ccc(NS(=O)(=O)c2ccc(NC(C)=O)cc2)cc1`, the inhibition is -16.4% (inactive) and the nuclei count is 119%.

As to `O=C(c1ccc(Cl)s1)N1CCN(c2nc3ccccc3s2)CC1`, the nuclei count was found to be 107% and the inhibition is -31.6% (inactive).

Consider `CCCC(=O)Nc1cc(C)c(NC(=O)c2ccccn2)cn1`, for which the inhibition was -10.2% (inactive) and the nuclei count was determined as 110%.

For `c1ccc2c(c1)CC(N1CCCCC1)c1ccccc1N2` (stereo unspecified), the nuclei count came to 83.5% and the inhibition was -26.5% (inactive).

On to `C=CCN(CC=C)C(=O)c1ccncc1`, for which the inhibition is -86.3% (inactive) and the nuclei count came out at 110%.

For the molecule `Fc1cccc(NCc2cn3ccccc3n2)c1`, the inhibition was -64.2% (inactive) and the nuclei count worked out at 120%.

Regarding `COc1ccc(S(=O)(=O)NCCC(=O)NC2CCCCCCC2)cc1`, the inhibition is -89.3% (inactive) and the nuclei count was determined as 97%.

For the molecule `O=C(C1CCCN(S(=O)(=O)c2cccs2)C1)N1CCc2ccccc2C1` (stereo unspecified), the inhibition was -53.2% (inactive) and the nuclei count was found to be 109%.

As to `CCCCc1noc2c1/C(=N\O)CC(c1ccccc1)C2` (stereo unspecified), the inhibition is -65.5% (inactive) and the nuclei count turned out to be 94.1%.

In the case of `CCOC(=O)C1CN(S(=O)(=O)c2ccc(C)cc2)CCN1S(=O)(=O)c1ccc(C)cc1` (stereo unspecified), the nuclei count was found to be 122% and the inhibition is -114% (inactive).

As to `CCS(=O)(=O)NCCc1cc2c(OC)ccc(OC)c2[nH]c1=O`, the inhibition was 38.9% (inactive) and the nuclei count worked out at 95.1%.

`COC(=O)C1=C(C)NC(C)=C(C(=O)OC)C1C1CC=CCC1` (stereo unspecified): the nuclei count is 93.7% and the inhibition is 32.4% (inactive).

In the case of `CCOCC(=O)Nc1c(C(=O)Nc2ccc(OC)cc2OC)oc2ccccc12`, the inhibition is 52.4% (inactive) and the nuclei count was 57.7%.

As to `Cc1nn(Cc2ccc(C(=O)NC3CCCCC3)o2)c(C)c1Br`, the nuclei count was 108% and the inhibition is -30.6% (inactive).

Regarding `O=C(C1CCN(S(=O)(=O)c2cccc3cccnc23)CC1)N1CCN(C2CCCCC2)CC1`, the inhibition was -22.1% (inactive) and the nuclei count was 106%.

For the molecule `COc1cccc(C2CC(c3ccc(F)cc3)Nc3nc(N)nn32)c1` (stereo unspecified), the nuclei count came out at 117% and the inhibition was -6.1% (inactive).

With `CCSc1nnc(NC(=O)c2csc(C)c2)s1`, the inhibition is -18.6% (inactive) and the nuclei count is 104%.

Take `Cc1ccc2cc(CCNC(=O)C(C)C)c(=O)[nH]c2c1C`: the nuclei count was 125% and the inhibition is -60.4% (inactive).

In the case of `COc1cccc(-c2nc(CS(=O)(=O)CC(=O)N3CCN(c4ccccn4)CC3)c(C)o2)c1`, the inhibition was -72.1% (inactive) and the nuclei count amounted to 114%.

`COC(=O)CSc1ncccc1-c1nc2ccccc2[nH]1`: the inhibition is -48.5% (inactive) and the nuclei count is 99.2%.

`Cc1ccc2[nH]c(=O)c(-c3noc(-c4ccncc4)n3)cc2c1`: the nuclei count turned out to be 93.8% and the inhibition is -51% (inactive).

On to `C/C(=N\O)C(=O)NCc1ccccn1`, for which the nuclei count stood at 104% and the inhibition is -55.3% (inactive).

For `CCCC(=O)Nc1ccccc1-c1nnn(CC(=O)Nc2ccc(OCC)cc2)n1`, the inhibition was -7.5% (inactive) and the nuclei count was 94.3%.

Consider `CSc1nnc(-c2ccc(NC(=O)CCc3ccccc3)cc2)n1C`, for which the inhibition is -79.2% (inactive) and the nuclei count worked out at 120%.

`Cn1c(=O)c2c(nc(-n3ccnc3)n2C)n(C)c1=O`: the nuclei count is 104% and the inhibition was -22.1% (inactive).

`COC(=O)c1ccccc1NC(=O)CSc1nc2c(c(=O)n(C)c(=O)n2C)n1C`: the nuclei count came to 119% and the inhibition was 9.9% (inactive).

As to `CN(C(=O)Cn1c(=O)n(CCCCC(=O)NC2CCCC2)c(=O)c2ccccc21)C1CCCCC1`, the inhibition is -15.5% (inactive) and the nuclei count is 117%.

As for `CCOC(=O)c1ccc(NC(=O)Cn2cc3c(n2)CCC(C)C3)cc1` (stereo unspecified), the nuclei count was 101% and the inhibition was -6% (inactive).

For the molecule `O=C(Nc1cnn(C23CC4CC(CC(C4)C2)C3)c1)c1cnn2c(C(F)(F)F)cc(-c3ccco3)nc12`, the inhibition is -107% (inactive) and the nuclei count came to 121%.

Turning to `N#C/C(=C(/O)COC(=O)CCC1CCCCC1)c1nc2ccccc2[nH]1`, the inhibition is -3.3% (inactive) and the nuclei count was 113%.

With `O=C(c1ccccc1-c1nc(-c2ccccc2)no1)N1CCCC1`, the nuclei count came out at 85.6% and the inhibition is 51% (inactive).

On to `CC(=O)SCCC(=O)Nc1ccccc1`, for which the inhibition was -61.7% (inactive) and the nuclei count turned out to be 108%.

Consider `c1ccc(Cn2ncc3c2ncn2c(-c4ccncc4)nnc32)cc1`, for which the nuclei count is 98.3% and the inhibition is -36% (inactive).

Regarding `CCOC(=O)c1sc2nc(SCC(=O)NCc3ccco3)n(Cc3ccccc3)c(=O)c2c1C`, the nuclei count worked out at 99.6% and the inhibition was -22% (inactive).

Regarding `N#Cc1nc(-c2ccco2)oc1N1CCN(c2cccc(Cl)c2)CC1`, the nuclei count amounted to 109% and the inhibition was -75.1% (inactive).

With `COc1ccc(C2(C(=O)N3CCCC3)CCOCC2)cc1OC`, the inhibition was 30.4% (inactive) and the nuclei count was 111%.

Regarding `O=C(O)CN1C(=O)CNC1=O`, the nuclei count was 119% and the inhibition was -66.2% (inactive).

Turning to `Cc1c(Cl)cnc(NC(=O)COC(=O)C(NC(=O)c2ccco2)C(C)C)c1Cl` (stereo unspecified), the nuclei count was determined as 112% and the inhibition was -17.2% (inactive).

Regarding `CCOc1ccc(N(CC(=O)NCc2ccco2)S(=O)(=O)c2ccc(OC)c(OC)c2)cc1`, the nuclei count is 110% and the inhibition is -45.5% (inactive).
